What all share (experiment): NCI-60 one-dose screen, 48 h (100 = growth as untreated, 0 = no growth, -100 = all killed)
What all share (conditions): 10 µM unless noted

For test [1], the system named is NCI-H23 lung.
Test [2] relates to NCI-H226 lung.
Test [3] relates to NCI-H322M lung.
Test [4] has as its system HOP-62 NSCLC.
The subject of test [5] is NCI-H460 lung.
The subject of test [6] is HOP-92 NSCLC.
Test [7] has as its system NCI-H522 lung.
The test system of test [8] is A549/ATCC NSCLC.
Test [9] relates to 786-0 renal.
The subject of test [10] is COLO 205 colon.
For test [11], the system named is DU-145 prostate.
Test [12] concerns K-562 leukemia.
For test [13], the system named is MALME-3M melanoma.
Test [14] deals with MDA-MB-231 breast.
Test [15] concerns RXF 393 renal.
Test [16] concerns SF-268 CNS.
Test [17] concerns SF-295 CNS.
Test [18] relates to SF-539 CNS.
In test [19] the test system is UACC-257 melanoma.
The test system of test [20] is M14 melanoma.

The panel holds about 83,000 compounds, 20% with a hit somewhere; the sample as a whole holds those more often.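 Testing used 96-well plates and a 48-hour single-concentration exposure. Example: -40 means 40% of the starting cells died.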 Unmarked numbers belong to inactive results. Active and inactive are the calls of the source. Rule for the calls: active = growth percent below 10; inactive = the rest.

On to `CC(C)[C@@H]1NC(=O)[C@]2(C)CSC(=N2)c2ccnc(c2)CNC(=O)C[C@@H](/C=C/CCS)OC1=O`, for which the growth in test [1] was 12.6%; in test [2], 11.8%; in test [3] it was 4.39% (active); in test [4], 6.46% (active); in test [5], 9.2% (active); in test [6], -16.5% (active). Besides, the growth was -18.4% (active) in [7]; -1.52% (active) in test [8]; 6.38% (active) in test [9]; -70.3% (active) in [10]; 10.5% in test [11]; 6.95% (active) in [12]. Moreover, the growth in test [13] is 14.6%; in test [14], 11.5%; in test [15], -61.7% (active); in test [16] it was 13%; in test [17] it was -1.44% (active); in [18], 17.2%. Moreover, the growth in test [19] is -25% (active); in [20], 8.55% (active).

`Cn1c(I)c(C#C[Si](C)(C)C)c(=O)[nH]c1=O`: the growth in test [1] is 17.9%; in [2] it was 78.9%; in [3] it was 115%; in test [4], 76.4%; in test [5], 104%; in test [6], -82.8% (active). The growth in test [7] is -58.7% (active); in [8], 86.3%; in [9], -10.8% (active); in [10] it was -59% (active); in test [11] it was 64.3%; in [12] it was -71.3% (active). For the same molecule, the growth in [13] was -65.9% (active); in test [14] it was 9.45% (active); in [15] it was -86.3% (active); in test [16], -8.38% (active); in test [17], 96.2%; in [18], 96.7%. The growth in test [19] was -36.5% (active); in [20], -50.1% (active).

With `Nc1ncnc2c1c(-c1ccc(Oc3ccccc3)cc1)nn2C[C@@H]1SSC[C@H]1O`, the growth in [1] was 40.6%; in test [2], -3.02% (active); in test [3] it was 36.9%; in test [4], 37.6%; in test [5], 3.61% (active); in test [6], -6.86% (active). Besides, the growth in [7] was 10.1%; in test [8], 21.4%; in test [9], 42.7%; in test [10], 52%; in test [11], 33.4%; in test [12] it was 7.7% (active). In addition, the growth in [13] is 7.28% (active); in test [14], 42.6%; in test [15] it was -9.3% (active); in [16] it was 29.3%; in [17], 24.2%; in [18], 15.3%. Besides, the values for the growth in [19] and in test [20] were 36.8% and -13.8% (active), respectively.

For `CN1CCN(CC(=O)N(C)c2ccc(N=C(c3ccccc3)c3c(O)[nH]c4ccc(C#N)cc34)cc2)CC1`, the growth in [1] was 35.5%; in test [2] it was 43.2%; in test [3] it was 37.7%; in test [4] it was 39.7%; in test [5], 21.2%; in test [6], 63.8%. The growth is 45.3% in test [7]; 19.6% in [8]; 32.4% in test [9]; 0.511% (active) in test [10]; 32.8% in test [11]; 11% in test [12]. For the same molecule, the growth in test [13] was 35.5%; in test [14] it was 42.5%; in [15], 3.21% (active); in test [16], 32%; in test [17], 18.2%; in test [18] it was -20.2% (active). The figures for the growth in [19] and in test [20] were 78.5% and 30.7%, respectively.

For the molecule `CCCCCC/C=N/Nc1ccc([N+](=O)[O-])cn1`, the growth was 98.3% in test [1]; 99.1% in test [2]; 98.7% in test [3]; 87.8% in test [4]; 112% in test [5]; 104% in test [6]. Moreover, the growth in test [7] is 78.2%; in test [8], 90.6%; in test [9], 94.7%; in [10], 98%; in [11], 103%; in test [12], 96.7%. Further, the growth in test [13] is 98.1%; in [14], 98.7%; in [15] it was 104%; in [16] it was 103%; in test [17], 95.3%; in test [18] it was 93.7%. In addition, the growth is 88.7% in test [19] and 90.4% in [20].

As to `COc1ccc(Cl)cc1NC(=O)c1cc2c([nH]1)-c1nc(NC(=O)C(C)C)sc1CC2`, the growth in test [1] was 83.5%; in [2], 79.5%; in [3], 92.8%; in test [4], 75.3%; in test [5], 106%; in test [6], 90%. Moreover, the growth in [7] was 63.7%; in test [8] it was 91.1%; in [9] it was 105%; in test [10], 102%; in test [11], 96.2%; in [12] it was 76.4%. Moreover, the growth is 104% in test [13]; 113% in test [14]; 109% in test [15]; 94.9% in [16]; 101% in test [17]; 26% in test [18]. The growth is 92.7% in test [19] and 101% in test [20].

As to `COc1ccc(Cn2cc3c(c2-c2cc(OC)c(OC)c(OC)c2)CCc2c(CO)noc2-3)cc1`, the growth was 38.3% in [1]; 47.7% in [2]; 39.7% in test [3]; 35.2% in [4]; 4.62% (active) in [5]; 57% in test [6]. The growth in test [7] was 9.75% (active); in [8], 32.5%; in [9] it was 45%; in test [10] it was -23.6% (active); in test [11], 19.4%; in [12] it was 7.1% (active). Moreover, the growth in test [13] was 94.8%; in test [14], 18%; in test [15] it was 2.44% (active); in test [16] it was 43%; in [17], 14.8%; in test [18], 3.55% (active). For the same molecule, the growth in test [19] was 64.6%; in test [20] it was 7.98% (active).

Values taken from PubChem BioAssay (NCI).
